About 83,000 compounds went through this panel and 20% of them were active in at least one assay; those are over-represented in the sample as a whole.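 In brief: 96-well plates, 48 h treatment, single concentration, percent growth endpoint.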 Unmarked numbers belong to inactive results. Calls of active or inactive are those of the source. The calls were made as follows: active = growth percent below 10; inactive = the rest.
How the values were obtained:
Assay in all cases: NCI-60 one-dose screen, 48 h (100 = growth as untreated, 0 = no growth, -100 = all killed)
Conditions in all cases: 10 µM unless noted
NCI-H23 lung = system: NCI-H23 lung
NCI-H226 lung = system: NCI-H226 lung
NCI-H322M lung = system: NCI-H322M lung
HOP-62 NSCLC = system: HOP-62 NSCLC
NCI-H460 lung = system: NCI-H460 lung
NCI-H522 lung = system: NCI-H522 lung
A549/ATCC NSCLC = system: A549/ATCC NSCLC
786-0 renal = system: 786-0 renal
COLO 205 colon = system: COLO 205 colon
DU-145 prostate = system: DU-145 prostate
K-562 leukemia = system: K-562 leukemia
MALME-3M melanoma = system: MALME-3M melanoma
MDA-MB-231 breast = system: MDA-MB-231 breast
RXF 393 renal = system: RXF 393 renal
SF-268 CNS = system: SF-268 CNS
SF-295 CNS = system: SF-295 CNS
SF-539 CNS = system: SF-539 CNS
UACC-257 melanoma = system: UACC-257 melanoma
M14 melanoma = system: M14 melanoma
HCT-15 colon = system: HCT-15 colon

SMILES | growth (NCI-H23 lung) | growth (NCI-H226 lung) | growth (NCI-H322M lung) | growth (HOP-62 NSCLC) | growth (NCI-H460 lung) | growth (NCI-H522 lung) | growth (A549/ATCC NSCLC) | growth (786-0 renal) | growth (COLO 205 colon) | growth (DU-145 prostate) | growth (K-562 leukemia) | growth (MALME-3M melanoma) | growth (MDA-MB-231 breast) | growth (RXF 393 renal) | growth (SF-268 CNS) | growth (SF-295 CNS) | growth (SF-539 CNS) | growth (UACC-257 melanoma) | growth (M14 melanoma) | growth (HCT-15 colon)
COC(=O)CCC1=C(C)/C(=C/c2[nH]c(-c3ccc[nH]3)cc2OC)N=C1C | 8.11% (active) | 23.9% | 26.6% | 3.57% (active) | 6.04% (active) | -66.9% (active) | 13% | 13.1% | 12.1% | 14.2% | -16.4% (active) | -38.1% (active) | -17% (active) | 24.1% | 21.9% | -30% (active) | 18.7% | -16.4% (active) | 4.36% (active) | –
Cc1ccc(C(C)C)cc1NC(=O)Nc1ccc([N+](=O)[O-])cc1 | -32.8% (active) | 27.3% | 43.2% | -0.0828% (active) | -1.38% (active) | -19.8% (active) | 9.96% (active) | 8.79% (active) | -35.4% (active) | 12.2% | 18.2% | 6.64% (active) | 35.6% | 90.8% | 29.9% | 4.2% (active) | 29% | -5.55% (active) | 22.3% | 10.7%
c1ccc(-c2nnc(Nc3nnc(-c4ccccc4)s3)s2)cc1 | 109% | 101% | 86.9% | 101% | 101% | 104% | 103% | 106% | 116% | 112% | 111% | 101% | 102% | 105% | 103% | 102% | 101% | 99.1% | 105% | 102%
COc1cccc2c1O/C(=C\c1c([N+](=O)[O-])ncn1C)C2=O | 99.8% | 96.9% | 84.7% | 105% | 109% | 84.3% | 99.8% | 96.1% | 109% | 102% | 89.9% | 92.4% | 119% | 113% | 98.3% | 98.2% | 100% | 93.5% | 103% | 91.4%
O=C1/C(=C/c2ccc([N+](=O)[O-])o2)Oc2ccc(Cl)cc21 | 21.3% | -7.54% (active) | 79% | 74.5% | 75.4% | -84.4% (active) | 92.4% | -53.7% (active) | -57.8% (active) | 35.7% | -30.1% (active) | -45.6% (active) | -61.9% (active) | -72.2% (active) | -52% (active) | 103% | -25.6% (active) | -2.07% (active) | -18.8% (active) | –
Cc1ccc2c(c1)O/C(=C\c1ccc([N+](=O)[O-])o1)C2=O | 56.2% | 78.9% | 68.6% | 69.6% | 25.4% | -66% (active) | 55.4% | 5.37% (active) | -41.8% (active) | -1.53% (active) | 2.06% (active) | -10.5% (active) | 48.4% | -23.5% (active) | 29.3% | 94.3% | 44.5% | 68.3% | 55.8% | 4.4% (active)
O=c1c(O)cccn1CCCNCCCN(CCCn1cccc(O)c1=O)CCCn1cccc(O)c1=O | 97.7% | 95% | 94.5% | 106% | 99% | 117% | 105% | 107% | 125% | 112% | 117% | 108% | 96% | 121% | 94% | 102% | 108% | 121% | 103% | 99.2%
COc1cccc2c1C(=O)c1c(O)c3c(c(O)c1C2=O)C[C@@](O)(/C(C)=N/NC(=O)c1cccc([N+](=O)[O-])c1)C[C@@H]3OC1CC(N)C(O)C(C)O1 (some centres not stated) | -33.6% (active) | -67.4% (active) | -3.02% (active) | -23.8% (active) | -38.5% (active) | -61% (active) | -53.4% (active) | -24.6% (active) | -98.1% (active) | -49.7% (active) | -75.7% (active) | -93.6% (active) | -5.42% (active) | -64.9% (active) | -20% (active) | -38.5% (active) | -25.7% (active) | -37.4% (active) | -43.8% (active) | –

— PubChem BioAssay (NCI)
